# Test results taken from PubChem BioAssay (Tox21).
# Several values for one entry are separate records, joined by “and”; a condition that tells them apart may be missing. Equal values may be shown once. Activity calls are given as the source filed them. Entries that show only a call come without a potency. Unless noted, calls follow the shape of the dose curve; as a rule, active = well fitted curve in the direction sought with a large enough effect in the repeat runs; inconclusive = weak or mixed curves; inactive = no such curve, though single readings can be large; an effect the other way counts as inactive or inconclusive.
# Key:
# [1] = qHTS assay to identify small molecule antagonists of the glucocorticoid receptor (GR) signaling pathway - cell viability counter screen (AID 720693); also: nearly all actives have a fitted effect of over 55% in size
# [2] = qHTS assay for identifying genotoxic compounds that show differential cytotoxicity against isogenic chicken DT40 cell lines with known DNA damage response pathways - wild type cell line (AID 743012); also: nearly all actives have a fitted effect of over 60% in size; also: potency is read from the fitted curve at half-maximal effect
# In short: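 Quantitative HTS on parental DT40 cells: 40 h compound treatment at 37 C/5% CO2, with viability then determined by CellTiter-Glo luminescence. Values serve as the DNA repair-proficient reference for differential cytotoxicity.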
# [3] = qHTS assay for identifying genotoxic compounds that show differential cytotoxicity against isogenic chicken DT40 cell lines with known DNA damage response pathways - Rev3 mutant cell line (AID 743014); also: nearly all actives have a fitted effect of over 55% in size; also: potency is read from the fitted curve at half-maximal effect
# [4] = qHTS assay for identifying genotoxic compounds that show differential cytotoxicity against isogenic chicken DT40 cell lines with known DNA damage response pathways - Rad54/Ku70 mutant cell line (AID 743015); also: nearly all actives have a fitted effect of over 60% in size; also: potency is read from the fitted curve at half-maximal effect
# [5] = qHTS assay to identify small molecule antagonists of the androgen receptor (AR) signaling pathway - cell viability counter screen (AID 743033; also: nearly all actives have a fitted effect of over 45% in size)
# [6] = qHTS assay to identify small molecule antagonists of the androgen receptor (AR) signaling pathway using the MDA cell line - cell viability counter screen (AID 743041; also: nearly all actives have a fitted effect of over 45% in size; also: potency is read from the fitted curve at half-maximal effect)
# In short: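 MDA-kb2 AR-luc human breast carcinoma cells (MMTV-luciferase, AR/GR responsive) were treated with compounds plus R1881 agonist for 16 h at 37 °C. Viability was read as CellTiter-Fluor fluorescence in the same wells as the reporter assay.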
# [7] = qHTS assay to identify small molecule antagonists of the thyroid receptor (TR) signaling pathway - cell viability counter screen (AID 743064); also: nearly all actives have a fitted effect of over 50% in size; also: potency is read from the fitted curve at half-maximal effect
# In short: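 Fluorescence from CellTiter-Fluor, added after 23.5 h exposure at 37 °C, reported viability of GH3.TRE-Luc cells co-treated with compound and 1 nM T3. Measured in the same wells as the luciferase TR readout.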
# [8] = qHTS assay to identify small molecule antagonists of the thyroid receptor (TR) signaling pathway (AID 743065); also: nearly all actives have a fitted effect of over 55% in size; also: potency is read from the fitted curve at half-maximal effect
# In short: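 GH3.TRE-Luc rat pituitary cells carrying two TR response elements driving luciferase were plated for 4 h, given compound plus 1 nM T3 (final), and incubated 23.5 h at 37 C. ONE-Glo luminescence measured reporter inhibition; CellTiter-Fluor fluorescence tracked cytotoxicity.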
# [9] = molecular target: Estrogen receptor (Homo sapiens) (UniProt P03372); assay: qHTS assay to identify small molecule antagonists of the estrogen receptor alpha (ER-alpha) signaling pathway (AID 743069; active = well fitted curve in the direction sought with a large enough effect in the signal ratio in the repeat runs, not every such curve was filed as active; inconclusive = weak or mixed curves, or effect the other way; inactive = no such curve, though single readings can be large or run the other way; the % refers to the signal ratio)
# Chain of Estrogen receptor (Homo sapiens) (P03372 whole entry, looked up): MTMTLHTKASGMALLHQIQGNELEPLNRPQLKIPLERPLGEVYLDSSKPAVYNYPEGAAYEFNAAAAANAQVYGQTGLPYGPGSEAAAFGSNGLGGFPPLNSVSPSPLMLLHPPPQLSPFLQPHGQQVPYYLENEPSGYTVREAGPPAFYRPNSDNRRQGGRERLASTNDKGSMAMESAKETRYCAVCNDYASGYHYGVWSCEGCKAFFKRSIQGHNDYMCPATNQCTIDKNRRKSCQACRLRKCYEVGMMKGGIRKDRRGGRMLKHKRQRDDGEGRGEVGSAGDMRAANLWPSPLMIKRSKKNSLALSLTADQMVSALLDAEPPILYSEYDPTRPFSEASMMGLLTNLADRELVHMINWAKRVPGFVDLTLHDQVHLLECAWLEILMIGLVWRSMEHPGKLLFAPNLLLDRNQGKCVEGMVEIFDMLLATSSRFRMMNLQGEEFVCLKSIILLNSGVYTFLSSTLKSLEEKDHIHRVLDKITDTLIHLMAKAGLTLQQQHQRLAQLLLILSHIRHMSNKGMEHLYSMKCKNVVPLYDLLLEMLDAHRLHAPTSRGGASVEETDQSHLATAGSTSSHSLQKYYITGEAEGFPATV
# In short: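 HEK293 cells stably carrying an ER-alpha-UAS-bla beta-lactamase reporter were pre-cultured overnight in 2% charcoal-stripped FBS medium. Test compounds in DMSO were added together with 17beta-estradiol for 18 hr at 37C. Read-out was fluorescence after 2 hr with LiveBLAzer B/G FRET substrate at room temperature.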
# [10] = qHTS assay to identify small molecule antagonists of the estrogen receptor alpha (ER-alpha) signaling pathway - cell viability counter screen (AID 743074; calls by dose curve; also: nearly all actives have a fitted effect of over 45% in size)
# [11] = molecular target: Estrogen receptor (Homo sapiens) (UniProt P03372); assay: qHTS assay to identify small molecule agonists of the estrogen receptor alpha (ER-alpha) signaling pathway (AID 743075; calls by dose curve; also: potency is read from the fitted curve at half-maximal effect)
# [12] = molecular target: Estrogen receptor (Homo sapiens) (UniProt P03372); assay: qHTS assay to identify small molecule agonists of the estrogen receptor alpha (ER-alpha) signaling pathway using the BG1 cell line (AID 743079); details: BG1Luc4E2 cells, ERE-luciferase agonist, 22 h; activation: at 70.3 µM (top of the series); also: nearly all actives have a fitted effect of over 20% in size; also: potency is read from the fitted curve at half-maximal effect
# [13] = qHTS assay to identify small molecule antagonists of the estrogen receptor alpha (ER-alpha) signaling pathway using the BG1 cell line (AID 743080; calls by dose curve; also: nearly all actives have a fitted effect of over 25% in size)
# In short: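 Antagonist mode: compounds in DMSO were pinned onto BG1-Luc-4E2 cells alongside 17beta-estradiol agonist, incubated 21.5 h, and ERE-driven luciferase measured with ONE-Glo. Cytotoxicity was multiplexed using CellTiter-Fluor fluorescence.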
# [14] = qHTS assay to identify small molecule antagonists of the estrogen receptor alpha (ER-alpha) signaling pathway using the BG1 cell line - cell viability counter screen (AID 743081);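 also: compound given together with 17beta-estradiol as the ER stimulus; nearly all actives have a fitted effect of over 45% in size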; also: potency is read from the fitted curve at half-maximal effect
# Aromatase (Homo sapiens) = Aromatase (Homo sapiens) (UniProt P11511); assay: qHTS assay to identify aromatase inhibitors (AID 743083); also: nearly all actives have a fitted effect of over 55% in size
# Chain of Aromatase (Homo sapiens) (P11511 whole entry, looked up): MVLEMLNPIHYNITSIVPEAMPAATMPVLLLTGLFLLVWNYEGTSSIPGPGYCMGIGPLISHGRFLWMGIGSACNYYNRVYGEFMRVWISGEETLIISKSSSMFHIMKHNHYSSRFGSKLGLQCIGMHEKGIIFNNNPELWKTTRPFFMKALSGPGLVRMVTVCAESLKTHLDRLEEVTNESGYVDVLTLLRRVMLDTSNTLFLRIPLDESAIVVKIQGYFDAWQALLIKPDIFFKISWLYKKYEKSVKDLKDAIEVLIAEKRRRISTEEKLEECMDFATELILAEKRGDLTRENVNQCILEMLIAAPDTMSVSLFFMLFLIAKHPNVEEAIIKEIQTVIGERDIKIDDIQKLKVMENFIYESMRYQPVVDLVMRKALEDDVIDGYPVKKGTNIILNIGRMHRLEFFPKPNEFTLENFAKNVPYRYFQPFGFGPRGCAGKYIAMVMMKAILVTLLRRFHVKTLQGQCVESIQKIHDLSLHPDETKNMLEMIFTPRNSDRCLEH
# [15] = tested on: thyroid hormone receptor (rat, GH3 cells); assay: qHTS assay to identify small molecule agonists of the thyroid receptor (TR) signaling pathway (AID 743066; calls by dose curve)
SMILES,Potency [1],Potency [2],Potency [3],Potency [4],Potency [5],Potency [6],Potency [7],Potency [8],Potency [9],Potency [10],Potency [11],Potency [12],Potency [13],Potency [14],Potency (Aromatase (Homo sapiens)),outcome [15]
CNCCCC1c2ccccc2C=Cc2ccccc21,inactive,4.52 µM (active),12.7 µM (active),11.4 µM (active),inactive,inactive,4.52 µM (active),11.4 µM (active),inactive,inactive,inactive,inactive,inactive,inactive,inactive,–
CC(C)CCCCCCOC(=O)CCCCC(=O)OCCCCCCC(C)C,inactive,inactive,30.6 µM (active),inactive,inactive,inactive,–,inactive,inactive,inactive,inactive,inactive,inactive,inactive,inactive,inactive
CCC(C)(C)C1CCC(O)CC1 (centres undefined),inactive,inactive,inactive,inactive,inactive,inactive,–,inactive,inactive,inactive,inactive,–,inactive,inactive,inactive,inactive
C[N+]1(C)CCC(=C(c2ccccc2)c2ccccc2)CC1,inactive,inactive,inactive,inactive,inactive,inactive,–,inactive,–,inactive,–,–,–,inactive,inactive,inactive
CCCCCCCCCCOS(=O)(=O)O,inactive,inactive,inactive,inactive,inactive,inactive,inactive,–,inactive,inactive,inactive,inactive,inactive,inactive,inactive,inactive
CN1CCCN=C1/C=C/c1cccs1,inactive,inactive,inactive,inactive,inactive,inactive,–,–,inactive,–,23.9 µM [inconclusive] (active),7.5 µM (active),inactive,inactive,inactive,–
CCOc1cc(N)c(Cl)cc1C(=O)NCC1CN(Cc2ccc(F)cc2)CCO1 (centres undefined),inactive,18.8 µM (active),11.9 µM (active),21.1 µM (active),inactive,inactive,inactive,–,inactive,inactive,inactive,inactive,inactive,inactive,inactive,inactive
CCC(C)=O,inactive,inactive,inactive,inactive,inactive,inactive,–,inactive,–,inactive,–,–,–,inactive,–,inactive
COCC(O)CO (centres undefined),inactive,inactive,inactive,inactive,inactive,inactive,–,inactive,inactive,inactive,inactive,inactive,inactive,inactive,inactive,inactive
CC(=O)Nc1ccccc1C,inactive,inactive,inactive,inactive,inactive,inactive,–,inactive,inactive,–,inactive,inactive,inactive,inactive,inactive,inactive
C=CC(C)(O)CCCC(C)CCCC(C)CCCC(C)C (centres undefined),inactive,inactive,inactive,inactive,inactive,inactive,–,inactive,inactive,inactive,inactive,inactive,inactive,inactive,inactive,–
CCCCN(CCCC)CCCOC(=O)c1ccc(N)cc1,inactive,4.52 µM (active),2.27 µM (active),4.52 µM (active),inactive,inactive,inactive,inactive,–,inactive,–,–,–,–,inactive,inactive
COc1ccccc1N=Nc1c(S(=O)(=O)O)cc2cc(S(=O)(=O)O)cc(NC(C)=O)c2c1O,inactive,28.8 µM (active),18.2 µM (active),14.4 µM (active),inactive,45.7 µM (active),32.3 µM (active),–,–,inactive,–,–,–,28.8 µM (active),–,inactive
OC/C(Br)=C(\Br)CO,inactive,inactive,inactive,inactive,inactive,inactive,–,inactive,inactive,inactive,inactive,–,inactive,inactive,inactive,inactive
C[C@]12CCC(=O)C=C1C=C[C@@H]1[C@@H]2CC[C@@]2(C)[C@H]1CC[C@@]21CCC(=O)O1,inactive,16.8 µM (active),23.7 µM (active),26.6 µM (active),inactive,inactive,inactive,–,inactive,inactive,inactive,–,–,inactive,–,inactive
O=C(O)c1snc(Cl)c1Cl,inactive,61.1 µM (active),61.1 µM (active),61.1 µM (active),inactive,inactive,–,–,–,inactive,–,–,–,inactive,inactive,inactive
N#C/C(=C1/SC[C@@H](c2ccc(Cl)cc2Cl)S1)n1ccnc1,inactive,21.1 µM (active) and 13.3 µM (active) and 26.6 µM (active),26.6 µM (active) and 29.8 µM (active),26.6 µM (active) and 23.7 µM (active) and 33.5 µM (active),inactive,inactive,–,21.1 µM (active) and 13.3 µM (active),–,inactive,–,–,–,inactive,–,inactive
CC1=CC(=O)CC(C)(C)C1(O)/C=C/C(C)=C\C(=O)O (centres undefined),inactive,inactive,inactive,inactive,inactive,inactive,inactive,inactive,–,inactive,–,–,–,inactive,inactive,inactive
